The values below come from PubChem BioAssay (Tox21).

Structures are written as SMILES. Activity calls are given as the source filed them. Entries that show only a call come without a potency. Calls come from the whole dose curve; as a rule, active = well fitted inhibition curve with a large enough effect in the repeat runs (not every such curve was filed as active); inconclusive = weak or mixed curves; inactive = flat fitted curve, though single readings scatter.
Potency is the fitted concentration of half-maximal effect.

In the experiment the target is Thyrotropin-releasing hormone receptor (Homo sapiens) (UniProt P34981). Put plainly: qHTS assay to identify small molecule antagonists of the thyrotropin-releasing hormone receptor (TRHR) signaling pathway (AID 1346877). As to conditions: TRHR-HEK293, TRH-induced calcium fluorescence, antagonist mode; series mostly up to 51.3 µM. In short, it runs like this: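 Overnight-plated (18 h, 37 °C) HEK293 cells expressing TRHR were dye-loaded 2 h, treated with compound, then stimulated with TRH at 1 nM final. Fluorescence intensity was captured every second for 3 min.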
Sequence of Thyrotropin-releasing hormone receptor (Homo sapiens) (P34981 whole entry, looked up): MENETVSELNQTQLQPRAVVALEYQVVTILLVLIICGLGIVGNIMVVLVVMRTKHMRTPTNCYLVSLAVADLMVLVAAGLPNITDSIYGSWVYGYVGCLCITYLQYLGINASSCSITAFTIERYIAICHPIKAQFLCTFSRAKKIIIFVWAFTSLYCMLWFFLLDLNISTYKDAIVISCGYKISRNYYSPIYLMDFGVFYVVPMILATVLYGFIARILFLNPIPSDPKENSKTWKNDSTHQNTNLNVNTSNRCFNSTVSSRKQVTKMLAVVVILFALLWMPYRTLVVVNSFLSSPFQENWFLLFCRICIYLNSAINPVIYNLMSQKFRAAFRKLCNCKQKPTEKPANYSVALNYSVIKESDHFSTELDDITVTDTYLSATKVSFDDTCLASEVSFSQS
Regarding `O=C1Cc2ccccc2C1`, the Potency entry is “inactive”. Consider `CCCCCCCCCCCCCCCCCCNC(=O)OC1CCN(C(=O)OC[C@H](COC(=O)N(Cc2cccc[n+]2CC)C(=O)c2ccccc2OC)OC)CC1`, for which the Potency entry is “inactive”. Same read-out and setting: the entry for `CCCOC(=O)c1ccc(O)cc1` is “inactive”; for `CCOc1ccc([N+](=O)[O-])cc1` it is “inactive”. As for `CCCCCCCCCC[N+](C)(CCCCCCCCCC)CCC[Si](OC)(OC)OC`, the Potency result is “inactive”.

For `O=C1CCC/C=C\CCCCCCCCCC1`, the Potency entry was “inactive”. `CCOC(=O)[C@H](O)[C@@H](O)C(=O)OCC`: the Potency result was “inactive”. Take `CSc1nnc(C(C)(C)C)c(=O)[nH]1`: the Potency entry is “inactive”. On to `Brc1cc(Br)cc(Br)c1`, for which the Potency result is “inactive”.

As for `c1ccc2occc2c1`, the Potency result was “inactive”.

Consider `Cc1ccc(S(=O)(=O)C(I)I)cc1`, for which the Potency was 10.7 µM (active). Take `CCCCCCCCCCCCN1CCCC1=O`: the Potency entry is “inactive”. Regarding `CCSCC`, the Potency entry was “inactive”. With `COc1cc(/C=C/C(=O)CC(=O)/C=C/c2ccc(O)c(OC)c2)ccc1O`, the Potency entry is “inactive”. Same read-out and setting: the entry for `Cc1c(Cl)c(=O)oc2cc(O)ccc12` is “inactive”; for `Nc1ccc(Oc2cccc(Oc3ccc(N)cc3)c2)cc1` it is “inactive”. In the case of `O=C(Nc1ccccc1)c1cc(Cl)ccc1O`, the Potency result was “inactive”. As for `S=C1NC=NC2N=CNC12` (stereo not given), the Potency entry was “inactive”. `CCc1c(C)cc(N)c(CC)c1N`: the Potency result is “inactive”. Same read-out and setting: in the case of `CCCC(=O)c1cc(O)c(O)cc1O` it was “inactive”; in that of `CC/C=C\C/C=C\C/C=C\CCCCCCCC(=O)OC`, “inactive”.

As for `COc1cc2ncnc(Nc3cccc(Cl)c3)c2cc1OC`, the activity, negative = inhibition is -3.3% [at 10.5 µM] (inactive). For `CC(C)=NNC(N)=S`, the Potency result is “inactive”.

Regarding `c1ccc(-c2ccccc2-c2ccccc2)cc1`, the Potency result was “inactive”. For the compound `CC1(C)[C@H]2CC[C@]1(C)C(=O)C2`, the Potency entry was “inactive”.
